# Source: PubChem BioAssay (NCATS)
# Results filed as inconclusive are left out. Active and inactive are the calls of the source. Unless noted, calls come from the whole dose curve; as a rule, active = well fitted curve in the direction sought with a large enough effect; inconclusive = small, poorly fitted or top-dose-only effect, or another doubt; inactive = no such curve, though single readings can be large; an effect the other way counts as inactive or inconclusive.
# Experiments:
# [1] = test system: Zika virus NS2B-NS3 protease (unlinked complex); assay: Primary screen GU Rhodamine qHTS for Zika virus inhibitors: Unlinked NS2B-NS3 protease assay (AID 1347159); note: nearly all actives have a fitted effect of over 60% in size; note: potency is the fitted concentration of half-maximal effect; for activity change, negative = inhibition: % is set by controls: 0 for no effect and ±100 for the full control effect
# Procedure, shortened: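 Compounds, tested up to 114 microM, were incubated for 15 minutes with 25 nM unlinked NS2B-NS3 protease at pH 8.0. Cleavage of 1.5 microM Rhodamine110 substrate was then followed by fluorescence for 15 minutes.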
# [2] = biological target: Cytochrome P450 2D6 (Homo sapiens) (UniProt P10635); assay: Cytochrome P450 family 2 subfamily D member 6 (CYP2D6) small molecule antagonists: luciferase biochemical (cell-free) qHTS assay (AID 1645840; active = well fitted curve in the direction sought with a large enough effect in the repeat runs; an effect the other way counts as inactive or inconclusive; note: nearly all actives have a fitted effect of over 55% in size; note: potency is the fitted concentration of half-maximal effect; for activity change, negative = inhibition: % is set by controls: 0 for no effect and ±100 for the full control effect)
# Procedure, shortened: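 P450-Glo luminescent screen: recombinant CYP2D6 enzyme–proluciferin substrate mix preincubated with compound 10 min at room temperature, then NADPH regeneration added for 1 h at room temperature. Detection reagent added for 20 min; luciferin light read as relative luminescence units.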
# [3] = biological target: Cytochrome P450 2C9 (Homo sapiens) (UniProt P11712); assay: Cytochrome P450 family 2 subfamily C member 9 (CYP2C9) small molecule antagonists: luciferase biochemical (cell-free) qHTS assay (AID 1645842; active = well fitted curve in the direction sought with a large enough effect in the repeat runs; an effect the other way counts as inactive or inconclusive; note: nearly all actives have a fitted effect of over 55% in size; note: potency is the fitted concentration of half-maximal effect)
# Procedure, shortened: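 Luminescence, after 20 min with luciferin detection reagent, reflected CYP2C9 turnover during a 1 h NADPH-driven reaction at 37C. Enzyme-substrate mix contained 0.4% bovine serum albumin and was preincubated with compound 10 min at room temperature.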
# CRL-7250 = normal cell line; assay: Cytotoxic Profiling of Annotated Libraries Using Quantitative High-Throughput Screening (AID 1296008); conditions: Five cell lines viability, CellTiter-Glo ATP luminescence, 48-72 h; max response: stronger effect = lower value; note: nearly all actives have a fitted effect of over 60% in size; note: potency is the fitted concentration of half-maximal effect; for max response: % is set by controls: 0 for no effect and ±100 for the full control effect
# Procedure, shortened: (§1)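 Cytotoxicity was measured as CellTiter-Glo ATP luminescence, read after 10 min at room temperature. Compound treatment of the cells lasted 48 or 72 hr at 37 degrees Celsius in a qHTS format.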
# HaCat [4] = assay: as above; conditions: Five cell lines viability, CellTiter-Glo ATP luminescence, 48-72 h; max response: stronger effect = lower value
# Procedure, shortened: as §1
# PA-1 = assay: Primary qHTS to identify gynecologic anti-cancer compounds using libraries of approved drugs and bioactive compounds (AID 1345084); conditions: Gynecologic cancer cell panel viability, ATPlite luminescence, 48 h; series mostly up to 57.5 µM; note: nearly all actives have a fitted effect of over 55% in size; note: potency is the fitted concentration of half-maximal effect
# Procedure, shortened: (§2)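 Five-concentration response, 48 h; readout is ATP-driven luciferase luminescence.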
# [5] = P-glycoprotein substrates identified in KB-8-5-11 adenocarcinoma cell line, qHTS therapeutic library screen (AID 1346987); note: nearly all actives have a fitted effect of over 65% in size; note: potency is the fitted concentration of half-maximal effect
# Procedure, shortened: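 KB-8-5-11: colchicine-selected sub-line of KB-3-1 over-expressing P-gp; assay medium lacked colchicine. 72 h drug exposure at 37 degree C, CellTiter-Glo.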
# [6] = qHTS to identify inhibitors of the type 1 interferon - major histocompatibility complex class I in skeletal muscle: primary screen against the NCATS Mechanism Interrogation Plate v5.0 (MIPE) Libary (AID 1347411);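 note: plate controls were vehicle for no effect and reference inhibitor for full effect; nearly all actives have a fitted effect of over 65% in size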
# Procedure, shortened: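 Immortalized human C25cl48 myoblasts with HiBit knocked into endogenous HLA-B*08:01 were stimulated with 4.0 ng/ml IFN-beta and exposed to compounds (11-point 1:3 titration, top 46 uM final) for 24 hrs at 37 C; HiBiT lytic luminescence measured.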
# [7] = qHTS drug screen for cell cycle checkpoint inhibitors in PARPi-resistant BRCA-mutant ovarian cancer cell lines. (AID 1963452; calls by dose curve); conditions: PEO1/OlaR viability, CellTiter-Glo luminescence, 96 h, stronger effect = lower value
# Procedure, shortened: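 PEO1, PEO4 and PEO1/OlaR ovarian cancer cells, 600 per well, exposed 96 h at 37C to a dilution series. Viability read by CellTiter-Glo luminescence, normalized to DMSO and empty wells; activity summarized as Z-AUC.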
# SKOV3 = assay: Primary qHTS to identify gynecologic anti-cancer compounds using libraries of approved drugs and bioactive compounds (AID 1345084); conditions: Gynecologic cancer cell panel viability, ATPlite luminescence, 48 h; series mostly up to 57.5 µM; note: nearly all actives have a fitted effect of over 55% in size; note: potency is the fitted concentration of half-maximal effect
# Procedure, shortened: as §2
# [8] = Confirmatory screen NINDS Rhodamine qHTS for Zika virus inhibitors (AID 1347161); note: potency is the fitted concentration of half-maximal effect; nearly all actives have a fitted effect of over 60% in size
# Procedure, shortened: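 Single-chain NS2B-NS3 protease, 25 nM, pH 8.0; compounds preincubated 15 min. Activity: Rhodamine110 release from 1.5 microM substrate over 15 min, room temperature, data fitted to 4-parameter Hill.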
# [9] = Tertiary RLuc qRT-PCR qHTS assay for Zika virus inhibitors (AID 1347169)
# Procedure, shortened: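 Vero, 1,000 cells/well, o/n 37 C; cpd pinned in DMSO; ZIKV-RLuc Cambodian, MOI 1-2, 48-72 h 37 C; live-cell RLuc substrate, lum read at 1-1.5 h.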
# [10] = biological target: Catechol O-methyltransferase (Homo sapiens) (UniProt P21964); assay: Confirmatory Screen for Target Class Profiling of Small Molecule Inhibitors of Methyltransferases (AID 1745852; calls by dose curve; for activity change, negative = inhibition: % is set by controls: 0 for no effect and ±100 for the full control effect); conditions: MTase-Glo luminescence, SAH detection, recombinant enzyme; measured here: COMT max response; stronger effect = lower value
# [11] = biological target: Guanidinoacetate N-methyltransferase (Homo sapiens) (UniProt Q14353); assay: as above; conditions: activity change, negative = inhibition: at 57.3 µM (top of the series) unless noted
# [12] = biological target: Nicotinamide N-methyltransferase (Homo sapiens) (UniProt P40261); assay: as above; conditions: MTase-Glo luminescence, SAH detection, recombinant enzyme; measured here: NNMT max response; stronger effect = lower value
# [13] = biological target: Phenylethanolamine N-methyltransferase (Homo sapiens) (UniProt P11086); assay: as above; conditions: MTase-Glo luminescence, SAH detection, recombinant enzyme; measured here: PNMT max response; stronger effect = lower value
# HACAT [14] = assay: qHTS assay to identify novel small-molecules to repurpose for Merkel cell carcinoma treatment (AID 1296009); conditions: MCC and control cell lines, CellTiter-Glo viability, 72 h; at 44.8 µM (top of the series) unless noted; note: nearly all actives have a fitted effect of over 60% in size
# Procedure, shortened: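 After compound transfer in DMSO, plates were kept 72 hr at 37 degree celsius. Luminescent ATP signal from CellTiter-Glo served as viability measure, normalized against DMSO and no-cell controls.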
# [15] = measured here: PEO1 parental Z-AUC
# Chain of Phenylethanolamine N-methyltransferase (Homo sapiens) (P11086 whole entry, looked up): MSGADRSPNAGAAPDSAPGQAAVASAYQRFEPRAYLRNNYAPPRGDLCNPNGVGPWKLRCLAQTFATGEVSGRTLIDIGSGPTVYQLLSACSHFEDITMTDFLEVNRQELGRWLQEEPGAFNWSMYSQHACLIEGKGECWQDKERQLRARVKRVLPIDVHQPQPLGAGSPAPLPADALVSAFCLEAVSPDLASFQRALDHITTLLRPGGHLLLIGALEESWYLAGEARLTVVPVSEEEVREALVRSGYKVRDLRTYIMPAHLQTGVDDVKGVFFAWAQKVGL
# Chain of Catechol O-methyltransferase (Homo sapiens) (P21964 whole entry, looked up): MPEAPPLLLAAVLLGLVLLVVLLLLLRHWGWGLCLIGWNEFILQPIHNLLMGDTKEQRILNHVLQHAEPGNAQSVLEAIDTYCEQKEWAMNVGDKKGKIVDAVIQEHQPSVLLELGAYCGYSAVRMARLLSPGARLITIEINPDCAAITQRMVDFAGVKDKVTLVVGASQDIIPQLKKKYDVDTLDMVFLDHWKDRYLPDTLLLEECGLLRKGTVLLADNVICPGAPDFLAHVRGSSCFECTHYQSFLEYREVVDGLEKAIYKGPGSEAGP
# Chain of Nicotinamide N-methyltransferase (Homo sapiens) (P40261 whole entry, looked up): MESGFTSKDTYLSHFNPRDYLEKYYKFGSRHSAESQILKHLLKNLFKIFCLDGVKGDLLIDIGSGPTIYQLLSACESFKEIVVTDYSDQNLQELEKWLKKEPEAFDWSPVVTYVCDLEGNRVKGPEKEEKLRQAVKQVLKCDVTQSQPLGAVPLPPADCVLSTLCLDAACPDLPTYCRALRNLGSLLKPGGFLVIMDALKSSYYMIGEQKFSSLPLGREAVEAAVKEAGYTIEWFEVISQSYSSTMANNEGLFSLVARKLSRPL
# Chain of Cytochrome P450 2D6 (Homo sapiens) (P10635 whole entry, looked up): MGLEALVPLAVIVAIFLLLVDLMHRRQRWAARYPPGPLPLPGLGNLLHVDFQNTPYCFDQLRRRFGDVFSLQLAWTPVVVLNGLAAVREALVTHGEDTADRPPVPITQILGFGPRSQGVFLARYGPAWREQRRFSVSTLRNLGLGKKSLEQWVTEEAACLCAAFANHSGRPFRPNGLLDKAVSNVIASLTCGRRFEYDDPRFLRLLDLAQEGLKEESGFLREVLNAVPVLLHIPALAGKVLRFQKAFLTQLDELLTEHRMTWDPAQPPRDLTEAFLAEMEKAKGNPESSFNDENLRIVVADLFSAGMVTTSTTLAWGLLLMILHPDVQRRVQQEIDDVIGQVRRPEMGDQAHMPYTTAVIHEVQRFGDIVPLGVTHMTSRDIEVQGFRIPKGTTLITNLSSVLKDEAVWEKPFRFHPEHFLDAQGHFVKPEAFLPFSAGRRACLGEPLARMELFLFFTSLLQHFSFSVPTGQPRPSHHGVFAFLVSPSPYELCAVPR
# Chain of Cytochrome P450 2C9 (Homo sapiens) (P11712 whole entry, looked up): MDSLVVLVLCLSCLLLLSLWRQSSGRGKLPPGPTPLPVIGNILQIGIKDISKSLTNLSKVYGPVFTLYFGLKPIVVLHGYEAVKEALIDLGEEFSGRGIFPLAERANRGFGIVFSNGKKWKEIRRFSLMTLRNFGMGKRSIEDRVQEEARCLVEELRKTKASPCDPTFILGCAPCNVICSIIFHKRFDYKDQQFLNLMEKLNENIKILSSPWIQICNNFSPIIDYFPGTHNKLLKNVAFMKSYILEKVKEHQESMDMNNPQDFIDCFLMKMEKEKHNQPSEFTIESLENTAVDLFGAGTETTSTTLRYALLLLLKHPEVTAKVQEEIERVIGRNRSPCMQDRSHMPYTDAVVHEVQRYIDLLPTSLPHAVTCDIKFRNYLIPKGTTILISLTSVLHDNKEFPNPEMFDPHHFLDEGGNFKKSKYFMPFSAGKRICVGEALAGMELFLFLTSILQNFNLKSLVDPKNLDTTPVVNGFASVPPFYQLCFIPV
smiles,measurement,setting,value
N#Cc1c[nH]c2c(C(=O)N3CCN(CCc4ccc(F)cc4)CC3)cccc12,Potency,[1],inactive
same,Potency,[2],15.1 µM (active)
same,Potency,[3],13.5 µM (active)
same,outcome,CRL-7250,inactive
same,max response,HaCat [4],-7.89% (inactive)
same,Potency,PA-1,inactive
CN(C)C(=O)c1cc2cnc(Nc3ccc(N4CCNCC4)cn3)nc2n1C1CCCC1,Potency,[5],inactive
same,Potency,[1],inactive
same,Potency,[6],inactive
same,Z-AUC,[7],0.0269 (inactive)
same,Z-AUC,[7]; [15],0.759
same,Z-AUC,[7]; measured here: PEO4 Z-AUC,0.126
same,max response,CRL-7250,3.25% (inactive)
same,Potency,SKOV3,inactive
CN(Cc1ccc(C(=O)O)cc1)c1ccc(OCc2c(-c3c(Cl)cccc3Cl)noc2C2CC2)nc1C(F)(F)F,Potency,[1],2 µM (active)
same,Potency,[8],2.21 µM (active)
same,Potency,[9],13.1 µM (active)
same,activity,[10],-2.57%
same,"activity change, negative = inhibition",[11],-2.02%
same,activity,[12],-0.741%
same,activity,[13],0.284%
same,outcome,CRL-7250,inactive
same,Potency,PA-1,inactive
same,Potency,SKOV3,inactive
C/C=C(/COC(=O)/C(C)=C/C)C(=O)OC/C=C/c1ccc(OC)cc1,Potency,[1],inactive
same,max response,CRL-7250,-7.59% (inactive)
same,outcome,HaCat [4],inactive
same,outcome,HACAT [14],inactive
same,Potency,SKOV3,inactive
CCC(=O)c1cc(-c2ccc(Cl)cc2)n(-c2ccc(S(N)(=O)=O)cc2)c1C,outcome,CRL-7250,inactive
same,Potency,PA-1,inactive
CC[C@H](CO)Nc1nc(Nc2cccc(-c3ccccn3)c2)c2ncn(C(C)C)c2n1,Potency,[1],inactive
same,Potency,[3],0.379 µM (active)
same,max response,CRL-7250,-6.96% (inactive)
same,Potency,HaCat [4],18.4 µM (active)
same,Potency,SKOV3,inactive
Cc1ccccc1C(=O)Nc1ccc(C(=O)N2CCC[C@@H](O)c3cc(Cl)ccc32)c(C)c1,Potency,[1],inactive
same,max response,CRL-7250,-3.25% (inactive)
same,max response,HaCat [4],-22.4% (inactive)
same,Potency,PA-1,inactive
O=C(c1ccc(F)c(F)c1Nc1ccc(I)cc1F)N1CC(O)([C@@H]2CCCCN2)C1,Potency,[5],20.6 µM (active)
same,Potency,[1],inactive
same,Z-AUC,[7],-1.02 (inactive)
same,Z-AUC,[7]; [15],-0.911
same,Z-AUC,[7]; measured here: PEO4 Z-AUC,-1.32
same,Potency,CRL-7250,7.31 µM (active)
same,Potency,PA-1,inactive
COc1ccc(C(=O)N(CCC(C)C)Cc2nc(C)c(C)n2Cc2ccccc2C)c(OC)c1,Potency,[1],inactive
same,Potency,[2],0.952 µM (active)
same,Potency,[3],21.3 µM (active)
same,activity,[10],-8.43%
same,"activity change, negative = inhibition",[11],-6.57%
same,activity,[12],-68.8%
same,activity,[13],-7.99%
same,max response,CRL-7250,-0.877% (inactive)
same,Potency,PA-1,inactive
same,Potency,SKOV3,inactive
Cn1cc(-c2cnc3ccc4ccc(CS(=O)(=O)NCc5ccccn5)cc4c(=O)c3c2)cn1,Potency,[1],inactive
same,Potency,[6],inactive
same,activity,[10],-3.92%
same,Potency,[11],inactive
same,activity,[12],-3.63%
same,activity,[13],-3.14%
same,Z-AUC,[7],-1.05 (inactive)
same,Z-AUC,[7]; [15],-0.542
same,Z-AUC,[7]; measured here: PEO4 Z-AUC,-0.899
same,max response,CRL-7250,-6.66% (inactive)
same,max response,HaCat [4],-3.23% (inactive)
same,Potency,PA-1,inactive
Cn1c(NC[C@@H](N)Cc2ccccc2)nc(-c2ccncc2)c(-c2ccc3ccccc3c2)c1=O,Z-AUC,[7],-0.2 (inactive)
same,Z-AUC,[7]; [15],0.768
same,Z-AUC,[7]; measured here: PEO4 Z-AUC,0.932
same,max response,CRL-7250,-1.38% (inactive)
same,Potency,PA-1,inactive
same,Potency,SKOV3,inactive
N#CCC(C1CCCC1)n1cc(-c2ncnc3[nH]ccc23)cn1 (stereo unspecified),Potency,[1],inactive
same,Potency,[2],inactive
same,Potency,[3],15.1 µM (active)
same,max response,CRL-7250,-27.8% (inactive)
same,outcome,HaCat [4],inactive
same,outcome,HACAT [14],inactive
same,Potency,PA-1,inactive
same,Potency,SKOV3,inactive
COc1cccc(CNC(=O)Nc2nc(-c3ccncc3)cs2)c1,Potency,[2],0.601 µM (active)
same,Potency,[3],0.239 µM (active)
same,max response,CRL-7250,-25.8% (inactive)
same,max response,HaCat [4],-7.04% (inactive)
same,Potency,PA-1,inactive
same,Potency,SKOV3,inactive
CC(C)CCC[C@@H](C)[C@H]1CC[C@H]2[C@@H]3CC=C4C[C@@H](OC(=O)NCCN(C)C)CC[C@]4(C)[C@H]3CC[C@]12C,outcome,CRL-7250,inactive
same,max response,HaCat [4],-22.1% (inactive)
same,Potency,PA-1,inactive
same,Potency,SKOV3,22.4 µM (active)
CN(C)CCCNc1nc(CN2CCN(C(c3ccc(Cl)cc3)c3ccc(Cl)cc3)CC2)nc2ccccc12,Potency,[1],inactive
same,Potency,[3],inactive
same,activity,[10],2.87%
same,"activity change, negative = inhibition",[11],0%
same,activity,[12],-46.9%
same,activity,[13],-0.0137%
same,max response,CRL-7250,1.9% (inactive)
same,Potency,PA-1,inactive
COc1cc(O)ccc1OCCNCC(O)COc1cccc2[nH]c3ccccc3c12 (stereo unspecified),Potency,[1],inactive
same,max response,CRL-7250,-16.8% (inactive)
same,outcome,HaCat [4],inactive
same,outcome,HACAT [14],inactive
same,Potency,PA-1,inactive
CCCCOc1ccc(-c2cncc(C(=O)NCc3cccnc3N3CCOCC3)c2)cc1Cl,Potency,[1],inactive
same,Potency,[3],3.01 µM (active)
same,max response,CRL-7250,-9.28% (inactive)
same,Potency,PA-1,inactive
same,Potency,SKOV3,inactive
